Screening data from PubChem BioAssay.
Rows were chosen to be rich in hits. Some 11% of all compounds tested hit in one or more screens of this group.
JMJD2A Tudor inh = qHTS Assay for Inhibitors of JMJD2A-Tudor Domain. AlphaScreen JMJD2A-Tudor / H3K4me3 peptide binding. Potency, µM (series often up to 114 µM), inactives show at the highest dose activity change, negative = inhibition, usual class: inhibitors. 390,000 compounds, 4.4% hits. AID 504339, 2011; further: on the % scale 0 is the no-effect control and ±100 the full control effect; nearly all actives have a fitted effect of over 50% in size
L3MBTL1 block = qHTS Assay for the Inhibitors of L3MBTL1. 230,000 compounds, 0.66% hits. Potency, µM (doses to about 57.1 µM), without a hit: at the top dose activity, negative = inhibition, hits mostly inhibitors. Lethal(3)malignant brain tumor-like protein 1 (Homo sapiens), Q9Y468. AlphaScreen L3MBTL1–H3K9me1 peptide binding; further: on the % scale 0 is the no-effect control and ±100 the full control effect; nearly all actives have a fitted effect of over 60% in size
Target sequence (Q9Y468 whole entry, looked up): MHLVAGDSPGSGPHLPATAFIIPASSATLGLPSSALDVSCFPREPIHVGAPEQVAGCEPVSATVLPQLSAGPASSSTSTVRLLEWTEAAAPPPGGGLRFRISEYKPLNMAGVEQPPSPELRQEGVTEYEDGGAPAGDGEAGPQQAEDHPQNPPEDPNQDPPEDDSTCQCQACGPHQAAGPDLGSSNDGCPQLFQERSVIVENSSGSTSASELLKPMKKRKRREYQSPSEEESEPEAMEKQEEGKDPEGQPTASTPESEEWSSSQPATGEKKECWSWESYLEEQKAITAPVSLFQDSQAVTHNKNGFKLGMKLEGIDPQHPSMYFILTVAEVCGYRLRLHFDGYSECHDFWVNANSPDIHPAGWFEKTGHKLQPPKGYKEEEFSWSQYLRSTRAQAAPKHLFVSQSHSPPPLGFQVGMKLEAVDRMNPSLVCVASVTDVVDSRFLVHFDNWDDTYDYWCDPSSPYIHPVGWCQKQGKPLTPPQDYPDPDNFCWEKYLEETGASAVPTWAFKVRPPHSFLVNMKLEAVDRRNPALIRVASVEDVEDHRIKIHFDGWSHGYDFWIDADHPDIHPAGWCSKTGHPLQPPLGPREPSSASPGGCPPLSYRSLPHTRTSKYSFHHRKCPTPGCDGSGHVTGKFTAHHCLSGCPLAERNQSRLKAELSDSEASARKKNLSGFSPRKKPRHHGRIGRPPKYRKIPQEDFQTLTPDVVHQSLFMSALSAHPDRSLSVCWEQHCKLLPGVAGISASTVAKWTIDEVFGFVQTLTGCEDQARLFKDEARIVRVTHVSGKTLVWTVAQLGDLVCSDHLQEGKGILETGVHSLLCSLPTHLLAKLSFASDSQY
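AlphaScreen proximity signal between nickel-chelate acceptor and streptavidin donor beads (final 10 ug/mL) reports binding of 50 nM L3MBTL1 to 75 nM biotin-H3 K9me1 peptide; complex incubated with compounds 30 min at room temperature; cefsulodin titration as control.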
HP1b chromo inh = HTS for Inhibitors of HP1-beta Chromodomain Interactions with Methylated Histone Tails; Chromobox protein homolog 1 (Homo sapiens), P83916; AlphaScreen HP1-beta / biotin-H3K9me3 peptide binding; Potency, µM (top dose mostly 114 µM), inactives show at the highest dose activity change, negative = inhibition, actives largely listed as inhibitors; 390,000 compounds, 0.56% hits; AID 540317, 2011; further: nearly all actives have a fitted effect of over 70% in size
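AlphaScreen: HP1-beta (50 nM) preformed 30 min with biotin-H3(1-18)K9me3 peptide (50 nM) in PBS pH 7.4, 0.01% Tween-20. Compound added for 30 min at RT, then streptavidin donor/nickel chelate acceptor beads (10 ug/mL) for 30 min.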
G9a inh = qHTS Assay for Inhibitors of Histone Lysine Methyltransferase G9a; Histone-lysine N-methyltransferase EHMT2 (Homo sapiens), Q96KQ7; G9a H3K9 monomethylation, AlphaScreen, 2 h; Potency, µM (titrated, usually from 102 µM), without a hit: at the highest dose activity, negative = inhibition, usual class: inhibitors; 350,000 compounds, 8.8% hits; AID 504332, 2011; further: on the % scale 0 is the no-effect control and ±100 the full control effect; nearly all actives have a fitted effect of over 75% in size
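AlphaScreen read-out: biotin-H3K9 peptide (500 nM) methylation by 20 nM enzyme with 20 uM SAM, 2 h at room temperature after 15 min compound preincubation; anti-monomethyl H3K9 antibody plus donor/acceptor beads, 10 min dark.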
BAZ2B block = qHTS Assay for Inhibitors of BAZ2B | Bromodomain adjacent to zinc finger domain protein 2B (Homo sapiens), Q9UIF8 | AlphaScreen BAZ2B-H3K14Ac peptide displacement | Potency, µM (doses to about 114 µM), for the others: top-dose activity change, negative = inhibition, usual class: inhibitors | 360,000 compounds, 4.4% hits | AID 504333, 2011; further: on the % scale 0 is the no-effect control and ±100 the full control effect; nearly all actives have a fitted effect of over 60% in size
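Complex of BAZ2B and biotin-H3K14Ac (50 nM apiece) forms over 30 min at RT, then faces library compounds up to 110 uM for another 30 min; AlphaScreen beads added, 20 min dark incubation, luminescence read.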
Numbers without * were called inactive; [ ] = another dose, or the depositor's remark. The call rests on the fitted dose curve; in most records, active means well fitted inhibition curve with a large enough effect; inconclusive means small, poorly fitted or top-dose-only effect; inactive means no such curve, though single readings can be large or run the other way. Potency means the concentration at half of the fitted maximal effect.

For COc1ccccc1NCC(=O)N/N=C/C=C/c1ccccc1 the results were JMJD2A Tudor inh inconclusive, L3MBTL1 block -13.2%, HP1b chromo inh -10.9%, G9a inh 28.2µM* and BAZ2B block inconclusive.
`Cc1cc(N2CCN(C)CC2)nc2ccc(NC(=S)NCCC(C)C)cc12` gave JMJD2A Tudor inh inconclusive, HP1b chromo inh -3.9%, G9a inh 50.1µM* and BAZ2B block inconclusive.
`COC(=O)c1[nH]c2ccc(C)cc2c1NC(=O)Nc1ccc(OC)cc1` gave JMJD2A Tudor inh 8.2%[11.4 µM], L3MBTL1 block 9.8%, HP1b chromo inh 42.6%, G9a inh 44.7µM* and BAZ2B block 13.1%.
`COC(=O)c1sc(-c2ccc(Cl)cc2)cc1NC(=O)c1ccccc1C(=O)O` gave JMJD2A Tudor inh -17.2%, HP1b chromo inh -7.4% and BAZ2B block inconclusive.
`COc1cccc(C(=O)N(C)c2nnc(-c3ccncc3)s2)c1` gave JMJD2A Tudor inh -12.8%, L3MBTL1 block 1.9%, HP1b chromo inh 29.7%, G9a inh 79.4µM* and BAZ2B block 0.7%.
`O=C(Cc1ccc(F)cc1)OCN1C(=O)c2ccccc2C1=O` gave JMJD2A Tudor inh -9.0%, HP1b chromo inh 46.0%, G9a inh 28.2µM* and BAZ2B block 79.4µM*.
Screening CC(C)(C)c1ccc(-c2nc(NC(=O)CSc3ncnc4sc5c(c34)CCCC5)ns2)cc1 returned JMJD2A Tudor inh -11.0%, HP1b chromo inh 40.7%, G9a inh -0.7%[59 µM] and BAZ2B block 1.1%.
`CCN(CC)CCNC(=O)c1[nH]c2ccccc2c1Sc1ccc(Cl)cc1` gave JMJD2A Tudor inh -17.9%, HP1b chromo inh 9.9%, G9a inh -24.5%[59 µM] and BAZ2B block -1.4%.
Screening COc1ccc(NC(=O)c2ccc(-c3ccc(C)c4ccccc34)o2)cc1 returned JMJD2A Tudor inh -26.4%, L3MBTL1 block -15.2%, HP1b chromo inh 2.5%, G9a inh 39.8µM* and BAZ2B block 20.4%.
For CCOc1ccc(NC(=O)CN2C(=O)C(c3ccccc3)=NC23CCC(C)CC3)cc1 (stereo not given) the results were JMJD2A Tudor inh 7.0%, HP1b chromo inh 25.2%, G9a inh -6.7%[59 µM] and BAZ2B block -14.1%.
`O=C(COC(=O)c1ccc2c(c1)OCO2)Nc1ccccc1OC(F)F` gave JMJD2A Tudor inh 2.3%, L3MBTL1 block -2.2% and HP1b chromo inh 31.8%.
`Cc1ccc(-c2ccc(C(=O)NCc3ccc(Cl)cc3)o2)c2ccccc12` gave JMJD2A Tudor inh inconclusive, L3MBTL1 block -2.6%, HP1b chromo inh -23.0%, G9a inh 14.1µM* and BAZ2B block inconclusive.
Screening COc1ccc2[nH]cc(CCNc3cc(-c4c(C)noc4C)ncn3)c2c1 returned G9a inh 43.8%[0.501 µM].
For O=C(NCc1ccccc1)c1ccc(-c2ccccc2C(F)(F)F)o1 the results were JMJD2A Tudor inh 17.1%, L3MBTL1 block 13.6%, HP1b chromo inh 63.1%, G9a inh 39.8µM* and BAZ2B block 8.6%.
Screening O=c1[nH]cnc2c1sc1nc(-c3ccccc3)c3c(c12)CCCC3 returned JMJD2A Tudor inh -5.6%, L3MBTL1 block 11.4%, HP1b chromo inh 30.8%, G9a inh 22.0%[59 µM] and BAZ2B block -0.1%.
Cc1ccc2sc(N(CCCN(C)C)C(=O)c3ccc(Br)s3)nc2c1C was read as JMJD2A Tudor inh inconclusive, L3MBTL1 block -22.1%, HP1b chromo inh 4.2%, G9a inh 35.5µM* and BAZ2B block inconclusive.
For O=c1c2ccccc2cnn1Cc1n[nH]c(=S)n1-c1ccc(F)cc1 the results were JMJD2A Tudor inh 6.31µM*, L3MBTL1 block 5.0%, HP1b chromo inh 29.1%, G9a inh 7.94µM* and BAZ2B block -18.3%.
For CC1=NN(c2ccccc2)C(=O)C1C(=O)c1ccccc1 (stereo not given) the results were JMJD2A Tudor inh inconclusive, L3MBTL1 block 1.7%, HP1b chromo inh 0.0%, G9a inh inconclusive and BAZ2B block -36.6%.
`Cc1cccc(OCC(=O)Nc2nnc(S(=O)(=O)N3CCc4ccccc43)s2)c1` gave JMJD2A Tudor inh -25.7%, HP1b chromo inh -1.6%, G9a inh inconclusive and BAZ2B block -27.6%.
For COc1ccc(-c2noc(CSc3nnc(-c4ccncc4)n3-c3ccc(C)cc3)n2)cc1OC the results were JMJD2A Tudor inh -33.7%, HP1b chromo inh 37.5%, G9a inh -2.7%[59 µM] and BAZ2B block -2.2%.
`COC(=O)C1CCN(C(=O)CSc2nc3ccc(OC)cc3[nH]2)CC1` gave JMJD2A Tudor inh -8.8%, L3MBTL1 block 25.0%, HP1b chromo inh 20.6%, G9a inh 50.1µM* and BAZ2B block 2.2%.
`S=c1[nH]nc(-c2cccc(Cl)c2)n1CCN1CCCCC1` gave JMJD2A Tudor inh -35.5%[57.1 µM], L3MBTL1 block -0.2%, HP1b chromo inh -7.4%, G9a inh inconclusive and BAZ2B block 6.6%.
`CCCOc1ccc(Cc2nn[nH]n2)cc1` gave JMJD2A Tudor inh -4.1%, L3MBTL1 block -4.5%, HP1b chromo inh 43.8%, G9a inh 50.1µM* and BAZ2B block -15.0%.
`O=C(Nc1cccc(N2CCCC2)c1)c1cccs1` gave JMJD2A Tudor inh inconclusive, L3MBTL1 block -15.1%, HP1b chromo inh inconclusive, G9a inh 3.16µM* and BAZ2B block inconclusive.
For CCCN1CCN(c2ncc3c(n2)CCN(Cc2ccc(OC)c(OC)c2OC)C3)CC1 the results were JMJD2A Tudor inh -14.2%, HP1b chromo inh 43.9%, G9a inh -7.4%[12.7 µM] and BAZ2B block -38.6%.
Screening CCOC(=O)c1sc(SCC(=O)Nc2ccc(N(C)C)cc2)nc1N returned JMJD2A Tudor inh inconclusive, L3MBTL1 block -15.5%, HP1b chromo inh inconclusive, G9a inh 11.2µM* and BAZ2B block 44.7µM*.
`CN(C(=O)COC(=O)c1cccnc1Cl)C1CCCCC1` gave JMJD2A Tudor inh -2.1%, L3MBTL1 block 3.9% and HP1b chromo inh 22.9%.
`Cc1ccc(NC(=O)C2CCC(CNS(=O)(=O)c3ccc4c(c3)CCCC(=O)N4)CC2)cc1F` (stereo not given) gave JMJD2A Tudor inh -4.2%, HP1b chromo inh 4.1%, G9a inh 6.4%[59 µM] and BAZ2B block 1.5%.
For CCN1CCN(S(=O)(=O)c2c(C)[nH]c(C)c2C(=O)N2CCCCC2)CC1 the results were JMJD2A Tudor inh -15.8%, HP1b chromo inh 18.6%, G9a inh -7.7% and BAZ2B block -11.2%[57.1 µM].
COc1cc(/C=C2/C(=O)NN(c3cccc(Cl)c3)C2=O)cc(OC)c1O was read as JMJD2A Tudor inh 50.1µM*, L3MBTL1 block -23.6%, HP1b chromo inh inconclusive, G9a inh 14.1µM* and BAZ2B block 28.2µM*.
